In PubChem BioAssay (NCI):
Where “and” joins values, the source holds several entries; their conditions need not be identical. Equal entries are not always repeated. Compounds without any hit were thinned out: in the full panel of roughly 79,000, 15% have a hit. Cut-off read from the data, not from the text of the source: active = growth inhibition above about 70%; inactive = the rest. Where a SMILES comes first, the peptide text is derived from it. The star is where a group is joined. Boc = CC(C)(C)OC(=O)*

What was measured:
[1] = NCI Yeast Anticancer Drug Screen. Data for the rad50 strain (AID 155);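 note: 0% = growth of vehicle-only cultures of the same strain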; conditions: S. cerevisiae rad50 strain growth inhibition, hits give high values; at 50.0 µM unless noted
Summary of the method: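 Compounds were tested on a yeast strain with an engineered DNA damage repair alteration; the reported value is growth inhibition normalised to vehicle treatment.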

[2] = NCI Yeast Anticancer Drug Screen. Data for the mec2-1 strain (AID 157); conditions: S. cerevisiae mec2-1 strain, hits give high values; at 50.0 µM unless noted
Summary of the method: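 Mutant yeast (mec2-1) grown with compound; growth inhibition relative to vehicle control reported.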

[3] = NCI Yeast Anticancer Drug Screen. Data for the sgs1 mgt1 strain (AID 161);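 note: 0% = growth of cultures given vehicle only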; conditions: S. cerevisiae sgs1 mgt1 strain, hits give high values; at 50.0 µM unless noted
Summary of the method: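 This yeast growth screen uses a strain with defined DNA-repair lesions; compound-treated growth is compared with vehicle-treated growth.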

[4] = NCI Yeast Anticancer Drug Screen. Data for the cln2 rad14 strain (AID 165);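 note: 0% = growth equal to vehicle treated cultures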; conditions: S. cerevisiae cln2 rad14 strain, hits give high values; at 50.0 µM unless noted
Summary of the method: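 Readout is yeast growth inhibition versus vehicle-treated controls, using a strain with cln2 and rad14 alterations exposed to compound.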

[5] = NCI Yeast Anticancer Drug Screen. Data for the bub3 strain (AID 167); conditions: S. cerevisiae bub3 mutant strain, hits give high values; at 50.0 µM unless noted
Summary of the method: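 Growth of a checkpoint-deficient yeast mutant is measured after compound exposure. Values represent inhibition relative to vehicle.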

[6] = NCI Yeast Anticancer Drug Screen. Data for the mlh1 rad18 strain (AID 175); conditions: S. cerevisiae mlh1 rad18 strain growth inhibition, hits give high values; at 50.0 µM unless noted
Summary of the method: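 Genetically defined yeast (DNA repair-deficient) exposed to compounds; growth inhibition determined relative to vehicle.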

Measured: growth inhibition

COC(=O)C(Cc1c[nH]c2ccccc12)NC(=O)C(Cc1c[nH]c2ccccc12)NC(=O)C(Cc1c[nH]c2ccccc12)NC(=O)C(Cc1c[nH]c2ccccc12)NC(=O)C(Cc1c[nH]c2ccccc12)NC(=O)C(Cc1c[nH]c2ccccc12)NC(=O)OC(C)(C)C (centres undefined) (Boc-WWWWWW-OMe; configuration not given here)
inactive: [1] -6.8% | [2] -12.7% | [3] -18.4% | [4] 7.25% | [5] 8.25% | [6] 16.4%

Nc1nc(Cl)cc(NCCO)n1
inactive: [1] -1.15% and -5.05% | [2] -36.6% and 7% | [3] -39.5% and 20.7% | [4] -7.85% and -0.25% | [5] -21.1% and 4.8% | [6] 1.8% and 43.4%

CC(C)(C)C(=O)CC(=O)C(F)(F)C(F)(F)C(F)(F)F.CC(C)(C)C(=O)CC(=O)C(F)(F)C(F)(F)C(F)(F)F.CC(C)(C)C(=O)CC(=O)C(F)(F)C(F)(F)C(F)(F)F.[La]
inactive: [1] 2.85% | [2] -0.9% | [3] -3.95% | [4] -8.85% | [5] -3.95% | [6] 18.8%

COc1ccc2c(O)c(Oc3ccccc3)c(=O)oc2c1
inactive: [1] 0.5% | [2] 5% | [3] 4.25% | [4] 30.9% | [5] 15.3% | [6] 13.1%

Cc1ccc(OCCC(=O)O)cc1
inactive: [1] 6.9% | [2] -6.15% | [3] -11.2% | [4] -63.5% | [5] -26.6% | [6] -1.65%

CCCCOC(=O)CC(O)C(=O)OCCCC (centres undefined)
inactive: [1] 39.1% | [2] -4.45% | [3] -17.5% | [4] -61.2% | [5] -29.9% | [6] -11%

O=C(O)CSCC(=O)Nc1ccccc1Cl
inactive: [1] -11.6% | [2] -10.3% | [3] 14.6% | [4] 6.05% | [5] 4.3% | [6] -0.35%

N.N.N.N.O=C(O)C1OCCOCCOC(C(=O)O)C(C(=O)O)OCCOCCOC1C(=O)O.[Pt+2].[Pt+2] (centres undefined)
inactive: [1] -33.2% | [2] -14% | [3] -12.5% | [4] -26.1% | [5] -13.5% | [6] -9.2%

CCOCCC(=O)OCCCl
inactive: [1] 29.2% | [2] 9.4% | [3] 13.3% | [4] 10.1% | [5] 15.7% | [6] 22.9%

c1cncc(C2c3[nH]c4ccccc4c3CCN2CCCN2CCCCC2)c1 (centres undefined)
inactive: [1] -5.2% | [2] -36.7% | [3] 2.3% | [4] 10.7% | [5] -9.55% | [6] -0.5%

CCOC(=O)C(CC(C)C)NC(=O)c1ccc(C)c(OCc2ccccc2)c1[N+](=O)[O-] (centres undefined)
inactive: [1] 17.9% | [2] -8.75% | [3] 37.9% | [4] 0.6% | [5] 11.6% | [6] -3.9%

O=c1c2c3c(sc2nc2n1N=C(c1ccc(Cl)cc1)CS2)CCCC3
inactive: [1] -23.6% | [2] 6.05% | [3] -37.9% | [4] 1.8% | [5] -12.1% | [6] -16.6%

CN(C)P1(=O)N(c2ccccc2)P(=O)(N(C)C)N1c1ccccc1 (centres undefined)
inactive: [1] -11.5% | [2] -32.1% | [3] -17.1% | [4] -1.55% | [5] -19.4% | [6] -34.7%

O=C1OCCOCCOCCOCCOC(=O)c2cccc1n2
inactive: [1] -10.2% | [2] 6.65% | [3] 12.6% | [4] 17.1% | [5] 5.2% | [6] 7.2%

Cc1ccc(S(=O)(=O)N/N=C(/c2nc3ccc([N+](=O)[O-])cc3[nH]c2=O)C(O)c2ccc(C(O)/C(=N\NS(=O)(=O)c3ccc(C)cc3)c3nc4ccc([N+](=O)[O-])cc4[nH]c3=O)cc2)cc1 (centres undefined)
inactive: [1] -16.6% | [2] -27.6% | [3] -26.2% | [4] 0.6% | [5] -32.7% | [6] -10.3%

CSc1cccc(NC(=S)NC(=O)c2ccccc2)c1
inactive: [1] -0.25% | [2] -8.15% | [3] -0.65% | [4] -2.4% | [5] 2.55% | [6] -17.4%

N#CCN1CCc2ccccc2C1
inactive: [1] -8.45% | [2] -7.15% | [3] -6.65% | [4] -33.9% | [5] -11.7% | [6] -6%

CCc1ccc2c(c1)C(O)(C#Cc1ccccc1)c1cc(CC)ccc1C2(O)C#Cc1ccccc1 (centres undefined)
inactive: [1] 37.5% | [2] 25.2% | [3] 45.5% | [4] 22.9% | [5] -4.8% | [6] 32.7%

c1ccc2c(c1)C(=NCCCN1CCCCCCC1)c1cccn1-2
inactive: [1] 23.5% | [2] 9.95% | [3] 29.1% | [4] -2.7% | [5] 23.1% | [6] 25.4%
